The results in this text go back to the supplement of paper PMC6555819.

The test system of one experiment is PPARg:RXRa (NR concentration 180 nM, RXRa partner concentration 90 nM). Put plainly: PBM binding z-score (relative to random genomic background probes); higher = stronger binding; sequences stand for … in GC…GCGATTGACAGCGTAGAATGAAGG
An outline of the steps:
(§1)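 Custom Agilent 4×180K protein-binding microarrays carried double-stranded probes. Their 34-nt variable regions held direct-repeat seeds, single-nucleotide variants, half-site ablations and random human genomic background sequences. Arrays were incubated 1 h with ligand-free nuclear receptor dimers in PBS pH 7.4, 2% milk, 0.02% Triton X-100, 1 mM DTT, 0.2 mg/mL BSA and 0.4 mg/ml salmon testes DNA. Antibodies against each partner (one per run) detected binding, and scanned fluorescence was regression-normalized. Binding z-scores use random background probes as reference.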
In turn, CCTACTGGGCCAACGTCATTGATCAGTCAAAGCA registered a PBM binding z-score of 0.876.
Same read-out and setting: for CCGACTCGGGCAGAAAGGTTACCATACCATCCGG the value was 1.41.
Turning to CCTTCTGGGCCACGAAAGGTCATTGATTCAGTGA, the PBM binding z-score was 3.74.
As for ACTAGCAGGCCGAGGGTCACTCAAGATTAGTCCG, the PBM binding z-score turned out to be 3.61.
Take CCTATTAGTTGACCATAAGGGCAACCGAAGCTCG: the PBM binding z-score is 0.556.
The same measure, in the same setting: for ACTATTAGTTGACTTACGGCAACCGATACGACGC the value was 1.09; for CCGGCTAGGTCAATGGTCAGCTAAAGCAGCTCGC, 3.63; for TCTAGCAGGCCAGAGGGTCGCTCAAGAGGTACGG, 0.213.
ACTTCCGGGTCAACGAGGTTATAGCACGCGTATA: the PBM binding z-score amounted to 6.06.
On the same count and under the same terms, in the case of CCGACTGAGGCATAAGGTTACCATAAGCCAGCCC it was 0.973; in that of GGAACGAGGGCAAGTTGACAGCAGAGTTTGATGG, 1.15; in that of CCAGACTGGTGAGAAGGTAACTCAGCCTCGATTA, 0.0437.
CGTCCAAGGTCAGAGAGGTCAGTGGATGCCGAGT came in with a PBM binding z-score of 3.46.
Take TCGGACAGGTGAAGGTAACTCAGGTACGCAGTCG: the PBM binding z-score was 0.599.
The sequence GCTATTAGTTGAAAGGGCAACCGAATGATTCTCG yielded a PBM binding z-score of 2.9.
As to ACAGACAGGTGATGAAGGTGACTCAGGCTATCAT, the PBM binding z-score was found to be 0.82.
The sequence ACTATTAGTTGAGACGATGGCAACCGATAGGTTG gave a PBM binding z-score of 0.598.
Sequence ACACCAAGGTGATCGTGAGGTCGTTGATACTAAC showed a PBM binding z-score of 0.514.
TGAATGAGGTTATAAAATCAGGGAACGTTGCAAA had a PBM binding z-score of 0.802.
Sequence TATACAGGGTCAAAAGCCAGAGTACGAATGTCGA returned a PBM binding z-score of 6.57.
Consider ACTTACGGGTCACCGAGGTTATAGCACGCGTATA, for which the PBM binding z-score was found to be 7.11.
TCTGGTAGGTCAGTTGGTCAGCTAACGAGCTGCC displayed a PBM binding z-score of 1.6.
As for AATACAGCGTCATCGTAGGCCAGAGTACGCACAG, the PBM binding z-score was 0.716.
CGTCAAAGTTCAACTCAGGTAACGTAAAGCACGC: the PBM binding z-score is 4.66.
Sequence ATATGTAGGTTAAGGGTGATTCAGGTTGGTTCGC returned a PBM binding z-score of 9.36.
With CCAGACAGGTGAAAGATAACTCAGTCTGGTACGC, the PBM binding z-score came out at 1.27.
TCTAGTTGATCAAAGGTCACACACTCGAAATGCG showed a PBM binding z-score of 7.89.
Turning to TCTCGGAGGACAGGAAGGTCAGAGCTTTCCAGAG, the PBM binding z-score was -0.0448.
The sequence CTCTAAAGGTCGGTTGAGGTGAGTATACGGATAA returned a PBM binding z-score of 0.622.
Still for that read-out and setting: for CGTCCAAGGTCAGAGAGGTTAGTGAATGCCGAGT the value was 2.47; for CCGACTGCGGCAAGGTTACCATAACGCACAGCCA, 0.614; for CCTAGCAGGACAATCTGGGTCACTCAAGGCTTGA, 2.44.
AGGCAAAGTTCACTAGGTAACGTAAGATTCAGCT came in with a PBM binding z-score of 6.33.
As to CTCGAAAGGACGGTTGAGGTGAGTATACGGATAA, the PBM binding z-score was 0.232.
CGAACGAGGGCATGAGTCGATAGCAAATGCCGAT had a PBM binding z-score of 1.74.
CCTACTTGGCCAAAAAGGTCATTGATGCCGATAA gave a PBM binding z-score of 1.74.
Sequence CCTACTGGGCCATCAGGTCATTAATATCAACGTT registered a PBM binding z-score of 2.9.
For the sequence TCTAGTTGGTCAGGGAGGTCACACACGACGGGTA, the PBM binding z-score stood at 2.28.
GCTAGCAGGCCAATTGGGTCACTCAATGACGGGC: the PBM binding z-score is 1.01.

In a further experiment the test system is PPARg:RXRa 270nM:90nM, anti-RXR (NR concentration 270 nM, RXRa partner concentration 90 nM). The experiment is described as above. An outline of the steps:
as §1
Sequence CCTACTGGGCCAACGTCATTGATCAGTCAAAGCA registered a PBM binding z-score of 0.556.
CCGACTCGGGCAGAAAGGTTACCATACCATCCGG gave a PBM binding z-score of 2.44.
Same read-out and setting: in the case of CCTTCTGGGCCACGAAAGGTCATTGATTCAGTGA it was 4.4; in that of ACTAGCAGGCCGAGGGTCACTCAAGATTAGTCCG, 4.99.
CCTATTAGTTGACCATAAGGGCAACCGAAGCTCG displayed a PBM binding z-score of 0.931.
Consider ACTATTAGTTGACTTACGGCAACCGATACGACGC, for which the PBM binding z-score was 0.0509.
The same measure, in the same setting: in the case of CCGGCTAGGTCAATGGTCAGCTAAAGCAGCTCGC it was 4.32; in that of TCTAGCAGGCCAGAGGGTCGCTCAAGAGGTACGG, 1.29; in that of ACTTCCGGGTCAACGAGGTTATAGCACGCGTATA, 5.53.
The sequence CCGACTGAGGCATAAGGTTACCATAAGCCAGCCC gave a PBM binding z-score of 1.31.
The same measure, in the same setting: for GGAACGAGGGCAAGTTGACAGCAGAGTTTGATGG the value was 1.35; for CCAGACTGGTGAGAAGGTAACTCAGCCTCGATTA, -0.117.
As to CGTCCAAGGTCAGAGAGGTCAGTGGATGCCGAGT, the PBM binding z-score is 4.26.
TCGGACAGGTGAAGGTAACTCAGGTACGCAGTCG displayed a PBM binding z-score of 1.57.
On the same count and under the same terms, in the case of GCTATTAGTTGAAAGGGCAACCGAATGATTCTCG it was 4.29; in that of ACAGACAGGTGATGAAGGTGACTCAGGCTATCAT, 0.457; in that of ACTATTAGTTGAGACGATGGCAACCGATAGGTTG, -0.0569.
Consider ACACCAAGGTGATCGTGAGGTCGTTGATACTAAC, for which the PBM binding z-score amounted to 0.34.
Sequence TGAATGAGGTTATAAAATCAGGGAACGTTGCAAA showed a PBM binding z-score of 1.19.
In the case of TATACAGGGTCAAAAGCCAGAGTACGAATGTCGA, the PBM binding z-score came out at 6.01.
Regarding ACTTACGGGTCACCGAGGTTATAGCACGCGTATA, the PBM binding z-score was found to be 6.57.
On the same count and under the same terms, for TCTGGTAGGTCAGTTGGTCAGCTAACGAGCTGCC the value was 2.93; for AATACAGCGTCATCGTAGGCCAGAGTACGCACAG, -0.141.
As to CGTCAAAGTTCAACTCAGGTAACGTAAAGCACGC, the PBM binding z-score turned out to be 5.43.
Sequence ATATGTAGGTTAAGGGTGATTCAGGTTGGTTCGC gave a PBM binding z-score of 8.2.
In the case of CCAGACAGGTGAAAGATAACTCAGTCTGGTACGC, the PBM binding z-score turned out to be 1.47.
Consider TCTAGTTGATCAAAGGTCACACACTCGAAATGCG, for which the PBM binding z-score is 7.86.
Still for that read-out and setting: in the case of TCTCGGAGGACAGGAAGGTCAGAGCTTTCCAGAG it was 1.49; in that of CTCTAAAGGTCGGTTGAGGTGAGTATACGGATAA, 1.44.
In turn, CGTCCAAGGTCAGAGAGGTTAGTGAATGCCGAGT yielded a PBM binding z-score of 2.56.
For the sequence CCGACTGCGGCAAGGTTACCATAACGCACAGCCA, the PBM binding z-score is -0.189.
Consider CCTAGCAGGACAATCTGGGTCACTCAAGGCTTGA, for which the PBM binding z-score is 2.26.
Still for that read-out and setting: for AGGCAAAGTTCACTAGGTAACGTAAGATTCAGCT the value was 6.04; for CTCGAAAGGACGGTTGAGGTGAGTATACGGATAA, -0.0748.
In turn, CGAACGAGGGCATGAGTCGATAGCAAATGCCGAT returned a PBM binding z-score of 2.28.
For CCTACTTGGCCAAAAAGGTCATTGATGCCGATAA, the PBM binding z-score was 3.04.
On to CCTACTGGGCCATCAGGTCATTAATATCAACGTT, for which the PBM binding z-score is 3.3.
As to TCTAGTTGGTCAGGGAGGTCACACACGACGGGTA, the PBM binding z-score stood at 3.13.
In turn, GCTAGCAGGCCAATTGGGTCACTCAATGACGGGC gave a PBM binding z-score of 1.14.
